# Measured values from the supplement of paper PMC4466140.
# Columns and labels:
# Assay in all cases: SPOT peptide array binding signal intensity (averaged, normalized) (arbitrary units (background-subtracted, floor 0; scale differs between SH3 domains)); higher = stronger binding of the SH3 domain to the peptide
# [1] = target: AgAbp1
# Outline: (§1)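 Spot intensities were captured after detection with anti-GST antibody, an HRP-linked anti-mouse secondary and luminol, and quantified with Genespotter. The probes were GST-fused SH3 domains from four yeast species, produced in E. coli BL21(DE3), purified on glutathione Sepharose and incubated at 10 μg/ml overnight at 4°C on cellulose-bound synthetic 15-mer peptides with cysteines replaced by serines. Binding signal is the normalized, background-subtracted spot intensity averaged over replicates, and its arbitrary units differ between domains.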
# [2] = target: AgBbc1
# Outline: as §1
# [3] = target: AgBem1-D1
# Outline: as §1
# [4] = target: AgBzz1-D1
# Outline: as §1
# [5] = target: AgBzz1-D2
# Outline: as §1
# [6] = target: AgCyk3
# Outline: as §1
# [7] = target: AgFus1
# Outline: as §1
# [8] = target: AgHof1
# Outline: as §1
# [9] = target: AgHse1
# Outline: as §1
# [10] = target: AgLsb1
# Outline: as §1
# [11] = target: AgLsb4
# Outline: as §1
# [12] = target: AgMyo5
# Outline: as §1
# [13] = target: AgNbp2
# Outline: as §1
# [14] = target: AgRvs167
# Outline: as §1
# [15] = target: AgSho1
# Outline: as §1
# [16] = target: AgSla1-D1-D2
# Outline: as §1
# [17] = target: AgSla1-D3
# Outline: as §1
# [18] = target: CaAbp1-D1
# Outline: as §1
# [19] = target: CaAbp1-D2
# Outline: as §1
# [20] = target: CaBbc1
# Outline: as §1
# [21] = target: CaBem1-D1
# Outline: as §1
# [22] = target: CaBzz1-D1
# Outline: as §1
# [23] = target: CaBzz1-D2
# Outline: as §1
# [24] = target: CaCyk3
# Outline: as §1
# [25] = target: CaFus1
# Outline: as §1
# [26] = target: CaHof1
# Outline: as §1
# [27] = target: CaHse1
# Outline: as §1
# [28] = target: CaLsb1
# Outline: as §1
# [29] = target: CaLsb4
# Outline: as §1
# [30] = target: CaMyo5
# Outline: as §1
# [31] = target: CaNbp2
# Outline: as §1
# [32] = target: CaRvs167
# Outline: as §1
# [33] = target: CaRvs167-3
# Outline: as §1
# [34] = target: CaSho1
# Outline: as §1
# [35] = target: CaSla1-D1-D2
# Outline: as §1
# [36] = target: CaSla1-D3
# Outline: as §1
# [37] = target: ScAbp1
# Outline: as §1
# [38] = target: ScBbc1
# Outline: as §1
# [39] = target: ScBem1-D1
# Outline: as §1
# [40] = target: ScBzz1-D1
# Outline: as §1
# [41] = target: ScBzz1-D2
# Outline: as §1
# [42] = target: ScCyk3
# Outline: as §1
# [43] = target: ScFus1
# Outline: as §1
# [44] = target: ScHof1
# Outline: as §1
# [45] = target: ScHse1
# Outline: as §1
# [46] = target: ScLsb1
# Outline: as §1
# [47] = target: ScLsb2
# Outline: as §1
# [48] = target: ScLsb3
# Outline: as §1
# [49] = target: ScLsb4
# Outline: as §1
# [50] = target: ScMyo3
# Outline: as §1
# [51] = target: ScMyo5
# Outline: as §1
# [52] = target: ScNbp2
# Outline: as §1
# [53] = target: ScPex13
# Outline: as §1
# [54] = target: ScRvs167
# Outline: as §1
# [55] = target: ScSho1
# Outline: as §1
# [56] = target: ScSla1-D1-D2
# Outline: as §1
# [57] = target: ScSla1-D3
# Outline: as §1
# [58] = target: SpAbp1-D1
# Outline: as §1
# [59] = target: SpBbc1
# Outline: as §1
# [60] = target: SpBzz1-D1
# Outline: as §1
# [61] = target: SpBzz1-D2
# Outline: as §1
# [62] = target: SpCyk3
# Outline: as §1
# [63] = target: SpHof1
# Outline: as §1
# [64] = target: SpHof1-2
# Outline: as §1
# [65] = target: SpHof1-3
# Outline: as §1
# [66] = target: SpHse1
# Outline: as §1
# [67] = target: SpLsb1
# Outline: as §1
# [68] = target: SpLsb4
# Outline: as §1
# [69] = target: SpMyo1
# Outline: as §1
# [70] = target: SpNbp2
# Outline: as §1
# [71] = target: SpPex13
# Outline: as §1
# [72] = target: SpRvs167
# Outline: as §1
# [73] = target: SpSla1-D1-D2
# Outline: as §1
# [74] = target: SpSla1-D3
# Outline: as §1
binder,measurement,setting,value
NQARKPFLLPATELS,SPOT peptide array binding signal intensity,[1],≤ 0
same,SPOT peptide array binding signal intensity,[2],≤ 0
same,SPOT peptide array binding signal intensity,[3],23.5
same,SPOT peptide array binding signal intensity,[4],19
same,SPOT peptide array binding signal intensity,[5],16.5
same,SPOT peptide array binding signal intensity,[6],≤ 0
same,SPOT peptide array binding signal intensity,[7],≤ 0
same,SPOT peptide array binding signal intensity,[8],11.8
same,SPOT peptide array binding signal intensity,[9],454
same,SPOT peptide array binding signal intensity,[10],295
same,SPOT peptide array binding signal intensity,[11],≤ 0
same,SPOT peptide array binding signal intensity,[12],2
same,SPOT peptide array binding signal intensity,[13],5
same,SPOT peptide array binding signal intensity,[14],≤ 0
same,SPOT peptide array binding signal intensity,[15],≤ 0
same,SPOT peptide array binding signal intensity,[16],3
same,SPOT peptide array binding signal intensity,[17],0.5
same,SPOT peptide array binding signal intensity,[18],225
same,SPOT peptide array binding signal intensity,[19],17
same,SPOT peptide array binding signal intensity,[20],≤ 0
same,SPOT peptide array binding signal intensity,[21],≤ 0
same,SPOT peptide array binding signal intensity,[22],≤ 0
same,SPOT peptide array binding signal intensity,[23],≤ 0
same,SPOT peptide array binding signal intensity,[24],1
same,SPOT peptide array binding signal intensity,[25],228
same,SPOT peptide array binding signal intensity,[26],≤ 0
same,SPOT peptide array binding signal intensity,[27],4.75
same,SPOT peptide array binding signal intensity,[28],0.5
same,SPOT peptide array binding signal intensity,[29],≤ 0
same,SPOT peptide array binding signal intensity,[30],3.75
same,SPOT peptide array binding signal intensity,[31],100
same,SPOT peptide array binding signal intensity,[32],0.333
same,SPOT peptide array binding signal intensity,[33],4.5
same,SPOT peptide array binding signal intensity,[34],28.5
same,SPOT peptide array binding signal intensity,[35],≤ 0
same,SPOT peptide array binding signal intensity,[36],≤ 0
same,SPOT peptide array binding signal intensity,[37],59.5
same,SPOT peptide array binding signal intensity,[38],3.75
same,SPOT peptide array binding signal intensity,[39],3.5
same,SPOT peptide array binding signal intensity,[40],13
same,SPOT peptide array binding signal intensity,[41],6.5
same,SPOT peptide array binding signal intensity,[42],8
same,SPOT peptide array binding signal intensity,[43],15
same,SPOT peptide array binding signal intensity,[44],0.5
same,SPOT peptide array binding signal intensity,[45],1630
same,SPOT peptide array binding signal intensity,[46],23.5
same,SPOT peptide array binding signal intensity,[47],≤ 0
same,SPOT peptide array binding signal intensity,[48],≤ 0
same,SPOT peptide array binding signal intensity,[49],≤ 0
same,SPOT peptide array binding signal intensity,[50],≤ 0
same,SPOT peptide array binding signal intensity,[51],≤ 0
same,SPOT peptide array binding signal intensity,[52],≤ 0
same,SPOT peptide array binding signal intensity,[53],≤ 0
same,SPOT peptide array binding signal intensity,[54],4.67
same,SPOT peptide array binding signal intensity,[55],105
same,SPOT peptide array binding signal intensity,[56],≤ 0
same,SPOT peptide array binding signal intensity,[57],8
same,SPOT peptide array binding signal intensity,[58],34
same,SPOT peptide array binding signal intensity,[59],≤ 0
same,SPOT peptide array binding signal intensity,[60],≤ 0
same,SPOT peptide array binding signal intensity,[61],≤ 0
same,SPOT peptide array binding signal intensity,[62],1
same,SPOT peptide array binding signal intensity,[63],24.5
same,SPOT peptide array binding signal intensity,[64],0.5
same,SPOT peptide array binding signal intensity,[65],870
same,SPOT peptide array binding signal intensity,[66],770
same,SPOT peptide array binding signal intensity,[67],11
same,SPOT peptide array binding signal intensity,[68],≤ 0
same,SPOT peptide array binding signal intensity,[69],≤ 0
same,SPOT peptide array binding signal intensity,[70],7
same,SPOT peptide array binding signal intensity,[71],≤ 0
same,SPOT peptide array binding signal intensity,[72],≤ 0
same,SPOT peptide array binding signal intensity,[73],≤ 0
same,SPOT peptide array binding signal intensity,[74],≤ 0
